This is part of a sample that, as a whole, favours compounds with a hit. Of some 83,000 tested, about 20% had one in any assay.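 Percent growth is the endpoint: 0 to 100 indicates growth inhibition (40 means 60% inhibition), 0 means no net growth, and negative values indicate cell death.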 A number with no mark means an inactive call. The source made the active and inactive calls. How the source made its calls: active means growth percent below 10; inactive means the rest.

We go through 7 compounds from PubChem BioAssay (NCI).

Among the test systems are SK-MEL-2 melanoma; EKVX NSCLC; SN12C renal; UO-31 renal; TK-10 renal; ACHN renal; CAKI-1 renal; A498 renal; CCRF-CEM leukemia; MOLT-4 leukemia; SR leukemia; RPMI-8226 leukemia; OVCAR-8 ovarian; OVCAR-5 ovarian; OVCAR-4 ovarian; SK-OV-3 ovarian; IGROV1 ovarian; OVCAR-3 ovarian; HS 578T breast; NCI/ADR-RES ovarian.
Common to all, as to assay: NCI-60 one-dose screen, 48 h (100 = growth as untreated, 0 = no growth, -100 = all killed)
What all share (settings): 10 µM unless noted

For the compound `O=C(CSc1nnc(-c2cc(-c3ccccc3)nc3ccccc23)n1-c1ccccc1)Nc1ccc(C(=O)/C=C/c2ccc(Cl)cc2)cc1`, the growth in the assay with SK-MEL-2 melanoma is 112%; in the assay on EKVX NSCLC, 88.5%; in the assay with SN12C renal, 85.1%; in the assay with UO-31 renal, 84.4%; in the assay with TK-10 renal, 110%; in the assay on ACHN renal it was 87.1%. Besides, the growth is 81.5% in the assay with CAKI-1 renal; 81.5% in the assay on A498 renal; 72.2% with CCRF-CEM leukemia; 68.6% with MOLT-4 leukemia; 80.2% in the assay on SR leukemia; 66.6% in the assay on RPMI-8226 leukemia. The growth in the assay on OVCAR-8 ovarian is 93.1%; in the assay on OVCAR-5 ovarian, 90.1%; with OVCAR-4 ovarian, 91.6%; in the assay on SK-OV-3 ovarian it was 94.2%; in the assay with IGROV1 ovarian, 108%; in the assay on OVCAR-3 ovarian, 97.2%. Moreover, the growth was 89.1% with HS 578T breast and 95.3% in the assay with NCI/ADR-RES ovarian.

As to `COc1cc(-c2nc3c(ncc4ccc(=O)n(-c5ccccc5)c43)s2)cc(OC)c1OC`, the growth is 88.4% in the assay with SK-MEL-2 melanoma; 53.3% in the assay with EKVX NSCLC; 73.9% in the assay on SN12C renal; 24.9% in the assay on UO-31 renal; 54% in the assay with TK-10 renal; 79% in the assay with ACHN renal. Moreover, the growth in the assay on CAKI-1 renal is 67.4%; in the assay with A498 renal it was 6.71% (active); in the assay on CCRF-CEM leukemia it was 74.1%; in the assay on MOLT-4 leukemia it was 69.5%; with SR leukemia it was 74.5%; in the assay with RPMI-8226 leukemia, 52.9%. In addition, the growth was 88.3% in the assay with OVCAR-8 ovarian; 73.5% with OVCAR-5 ovarian; 72.8% in the assay on OVCAR-4 ovarian; 80% in the assay on SK-OV-3 ovarian; 53.5% in the assay on IGROV1 ovarian; 79.7% with OVCAR-3 ovarian. Besides, the growth with HS 578T breast was 52.6%; in the assay with NCI/ADR-RES ovarian it was 73.1%.

Take `Cc1ccc2c(=O)cc(C(=O)Nc3sc4c(c3C(=O)NCc3cccnc3)CCCC4)oc2c1C`: the growth in the assay on SK-MEL-2 melanoma was 109%; in the assay on EKVX NSCLC it was 103%; in the assay with SN12C renal it was 95.3%; in the assay with UO-31 renal it was 78.5%; with TK-10 renal, 116%; in the assay on ACHN renal, 96.8%. Moreover, the growth in the assay on CAKI-1 renal is 90.6%; with A498 renal it was 89.1%; in the assay on CCRF-CEM leukemia, 93%; in the assay on MOLT-4 leukemia, 90.3%; in the assay with SR leukemia it was 89.8%; with RPMI-8226 leukemia it was 102%. In addition, the growth with OVCAR-8 ovarian was 98.4%; in the assay with OVCAR-5 ovarian, 105%; in the assay with OVCAR-4 ovarian, 105%; with SK-OV-3 ovarian it was 100%; in the assay on IGROV1 ovarian, 100%; in the assay on OVCAR-3 ovarian, 106%. Besides, the growth in the assay on HS 578T breast is 91.7%; with NCI/ADR-RES ovarian, 98.9%.

As for `CN1CCN(C(=O)[C@@]2(C)CC[C@]3(C)CC[C@]4(C)C(=CC[C@@H]5[C@@]6(C)CCC(=O)NC(C)(C)[C@@H]6CC[C@]54C)[C@@H]3C2)CC1`, the growth in the assay on SK-MEL-2 melanoma is 78.3%; in the assay on EKVX NSCLC, 79.6%; in the assay with SN12C renal it was 58%; in the assay with UO-31 renal it was 48.3%; in the assay on TK-10 renal, 79.4%; in the assay with ACHN renal it was 69.9%. Further, the growth was 42.5% in the assay on CAKI-1 renal; 73.1% in the assay on A498 renal; 29% with CCRF-CEM leukemia; 15.8% in the assay on MOLT-4 leukemia; -10.4% (active) in the assay on SR leukemia; 20.6% in the assay with RPMI-8226 leukemia. The growth is 64.1% in the assay with OVCAR-8 ovarian; 83.8% in the assay on OVCAR-5 ovarian; 50.6% in the assay with OVCAR-4 ovarian; 53.8% with SK-OV-3 ovarian; 63.8% in the assay on IGROV1 ovarian; 57.8% in the assay with OVCAR-3 ovarian. For the same compound, the growth in the assay with HS 578T breast was 55.2%; with NCI/ADR-RES ovarian, 59.6%.

As for `Cc1ccc(N2C(=O)CCC2=O)cc1`, the growth is 84.8% in the assay with SK-MEL-2 melanoma; 95.1% in the assay on EKVX NSCLC; 95.3% in the assay on SN12C renal; 97.9% with UO-31 renal; 89.9% in the assay with TK-10 renal; 103% with ACHN renal. Also, the growth in the assay on CAKI-1 renal was 96.9%; in the assay on A498 renal, 82.3%; with CCRF-CEM leukemia, 108%; in the assay with MOLT-4 leukemia, 101%; in the assay on SR leukemia, 104%; in the assay on RPMI-8226 leukemia it was 103%. The growth was 108% in the assay with OVCAR-8 ovarian; 96.3% with OVCAR-5 ovarian; 103% in the assay with OVCAR-4 ovarian; 99.7% in the assay on SK-OV-3 ovarian; 113% in the assay on IGROV1 ovarian; 102% in the assay with OVCAR-3 ovarian. Further, the growth in the assay on HS 578T breast was 99.4%; in the assay on NCI/ADR-RES ovarian it was 98.5%.

`Cc1nc2sc(C(=O)Nc3cccc(Br)c3C)c(N)c2cc1C(O)c1ccccc1` (stereo not given): the growth in the assay with SK-MEL-2 melanoma is 29.7%; with EKVX NSCLC, 39.7%; with SN12C renal, 8.12% (active); in the assay on UO-31 renal it was 30.9%; with TK-10 renal, 44.7%; in the assay with ACHN renal, 21.9%. Further, the growth was 20.4% with CAKI-1 renal; -12.8% (active) with A498 renal; 17.2% with CCRF-CEM leukemia; 12% in the assay with MOLT-4 leukemia; 7.47% (active) with SR leukemia; 2.82% (active) in the assay on RPMI-8226 leukemia. Also, the growth was 12.2% in the assay on OVCAR-8 ovarian; 32.3% with OVCAR-5 ovarian; 47.1% with OVCAR-4 ovarian; 11.4% with SK-OV-3 ovarian; 15.5% in the assay with IGROV1 ovarian; -2.75% (active) with OVCAR-3 ovarian. Also, the growth in the assay on HS 578T breast was 12.3%; in the assay with NCI/ADR-RES ovarian it was 4.66% (active).

`O=C(CN1CCCCCC1)Nc1nc2ccc(NCc3ccc(Cl)cc3)cc2s1`: the growth is 109% in the assay with SK-MEL-2 melanoma; 96.4% in the assay on EKVX NSCLC; 95.5% in the assay with SN12C renal; 88.6% in the assay with UO-31 renal; 110% in the assay on TK-10 renal; 88.7% with ACHN renal. Further, the growth in the assay with CAKI-1 renal is 86.1%; in the assay on A498 renal it was 110%; in the assay with CCRF-CEM leukemia, 93%; in the assay with MOLT-4 leukemia, 92.4%; in the assay on SR leukemia, 97.2%; in the assay with RPMI-8226 leukemia it was 79.3%. Besides, the growth is 95.3% in the assay on OVCAR-8 ovarian; 98.6% in the assay on OVCAR-5 ovarian; 96.3% with OVCAR-4 ovarian; 107% with SK-OV-3 ovarian; 98.4% with IGROV1 ovarian; 104% in the assay on OVCAR-3 ovarian. The growth was 98% with HS 578T breast and 106% in the assay on NCI/ADR-RES ovarian.
